USP17 block: blocks human USP17 ubiquitin-rhodamine cleavage | purified USP17, Ub-rhodamine cleavage fluorescence, 3 h | inhibition, % at 50 µM | 47,000 tested, 6.5% active | AID 1645855
USP30 block: human USP30 deubiquitinase inhibition. Q70CQ3. purified USP30, Ub-rhodamine cleavage fluorescence. inhibition, % at 25 µM. AID 1645860. 47,000 tested, 5.3% active
Target sequence (Q70CQ3 whole entry, looked up): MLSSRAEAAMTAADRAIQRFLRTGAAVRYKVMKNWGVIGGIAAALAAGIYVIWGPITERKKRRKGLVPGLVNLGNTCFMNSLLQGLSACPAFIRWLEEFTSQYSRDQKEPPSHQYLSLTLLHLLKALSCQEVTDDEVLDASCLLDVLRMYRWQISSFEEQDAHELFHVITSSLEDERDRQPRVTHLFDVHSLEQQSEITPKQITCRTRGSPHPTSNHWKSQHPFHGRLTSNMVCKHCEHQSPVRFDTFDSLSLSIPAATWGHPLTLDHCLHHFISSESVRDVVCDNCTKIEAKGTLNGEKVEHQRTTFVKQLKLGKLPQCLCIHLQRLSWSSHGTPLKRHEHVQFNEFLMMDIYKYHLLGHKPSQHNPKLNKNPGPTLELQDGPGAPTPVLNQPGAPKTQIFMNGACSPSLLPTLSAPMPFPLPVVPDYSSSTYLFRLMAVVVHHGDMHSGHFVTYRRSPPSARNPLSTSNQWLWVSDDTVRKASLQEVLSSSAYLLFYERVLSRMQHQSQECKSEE
USP8 block: blocks human USP8 ubiquitin-rhodamine cleavage; inhibition, % at 20 µM; purified USP8, Ub-rhodamine cleavage fluorescence, 30 min; P40818; 47,000 tested, 4.2% active
Of the large screens only hits and unclear results are named; the others gave an inactive call. Hits are enriched below; roughly 12% of the tested compounds scored in any of these assays. Cut-off read from the data, not from the text of the source: active = inhibition above about 30%; inactive = the rest.

COc1ccc(CC(=O)Nc2cc(-c3cn4cccnc4n3)ccc2C)cc1	USP17 block 37
O=C(NCC(c1ccco1)N1CCCC1)c1ccccc1Cl (stereo unspecified)	none
O=S1(=O)[C@@H]2CCNCC[C@@H]2CN1Cc1cccnc1	none
COc1cc2c(c(OC)c1OC)-c1ccc(N3CCN(C)CC3)c(=O)cc1[C@@H](NC(C)=O)CC2	none
COc1cc2[nH]c(=O)n(CCCC(=O)N3CCC(C(N)=O)(N4CCCCC4)CC3)c(=O)c2cc1OC	none
O=C(CSc1ncnc2c1nnn2Cc1ccccc1)Nc1ccc2c(c1)OCCO2	none
Cc1[nH]c2ccccc2c1CCNC(=O)/C(=C/c1ccc(OC(C)C)cc1)NC(=O)c1ccccc1	none
CCCCC(=O)Oc1cn(CCCN2CCCC2=O)c2nc(CCCC)n3c4ccccc4nc3c12	none
COc1ccccc1S(=O)(=O)N1CCc2nc3ccccc3n2CC1	none
O=C(Cc1cc(-c2ccccc2)on1)NCc1ccc(Cl)cc1	USP8 block 36
O=C1NC(c2ccccc2)=N[C@@]12CC[C@@H]1CN(S(=O)(=O)c3ccccc3)C[C@@H]12	none
CCc1nnc2nc(N3CCN(C(=O)C4CC4)CC3)cc(C)n12	none
CNc1nc(C2CCCCN2C(=O)c2cccc3cccnc23)nc2c1CCN(C(C)=O)C2 (stereo unspecified)	none
CCS(=O)(=O)c1ccc(O)c(NC(=O)c2ccc3c(c2)CCO3)c1	none
CCN1C[C@@]23CN(C(=O)NCc4ccccc4C)C[C@@H](C[C@@H]2S1(=O)=O)O3	none
Cc1ccc2nc(-c3cccc(-c4nc5ccc(C)cc5[nH]4)n3)[nH]c2c1	USP17 block 54, USP8 block 55
COc1ccc(CC(=O)Nc2ccccc2-c2ccccc2NC(=O)Cc2ccc(OC)cc2)cc1	none
COc1ccccc1CC(=O)N1CCCC(c2[nH]nc3nccnc23)C1 (stereo unspecified)	none
CCn1c(=O)c(C(=O)N2CCN(c3ccc(F)cc3)CC2)nc2cccnc21	none
CC(NC(=O)C1CCN(S(C)(=O)=O)c2ccccc2O1)c1ccccc1 (stereo unspecified)	USP30 block 33
c1ccc2c(-c3nc(C4CC4)no3)nnc(NC3CCCCC3)c2c1	USP30 block 33
Cc1ccc(Cn2c(C(=O)O)c(CNCc3cccc(Cl)c3)c3ccc(C)cc32)cc1	USP30 block 43.2
Cc1cc(-c2ccc(C)c(S(=O)(=O)N3CC(=O)Nc4ccccc43)c2)on1	USP17 block 47
COc1cc(OC)cc(C(=O)Nc2ccc(O)c(-c3nc4cnccc4o3)c2)c1	USP17 block 35
O=C(NC1CCS(=O)(=O)C1)c1ccc(N2CCC(Cc3ccccc3)CC2)nn1 (stereo unspecified)	USP17 block 53.1
COCCn1c(SCC(=O)c2ccc(NC(C)=O)cc2F)nc2ccccc21	USP8 block 32
COc1cccc2c(C)nc(NC3=NCN(CCc4ccccc4)CN3)nc12	USP30 block 33
COc1cc(OC)cc(C(=O)Nc2cc(-c3cccnc3)no2)c1	none
CC(C)OC(=O)c1cc2c(ccn2-c2ccc(F)cc2)n1CC(=O)NC1CCCCC1	none
COc1ccc(C(=O)/C=C\c2cn(CCC(=O)O)nc2-c2ccc(OC)c(OC)c2)cc1	none
CCNC(=O)N1CCCC(c2cccc(C(=O)NCc3cccc(F)c3)c2)C1 (stereo unspecified)	none
COc1ccc(CNC(=O)Cn2cnc3ccccc32)cc1OC	none
CCCOc1ccc(N2CC(C(=O)Nc3ccc4c(c3)OCO4)CC2=O)cc1 (stereo unspecified)	none
CNC(=O)c1sc2ccccc2c1C1CN(Cc2cccc3cccnc23)CCO1 (stereo unspecified)	none (no result: USP17 block)
Cc1nc(N2CCCC2)ncc1C(=O)Nc1ccc(F)c(F)c1	USP30 block 53.1
COc1cccc(N2CCN(c3ccc4nnc(CCC(=O)NCc5ccc6c(c5)OCO6)n4n3)CC2)c1	none
CCC(C)NC(=O)[C@H](C)NC(=O)N1CCn2c1nc1ccccc12 (stereo partly specified)	none
CC(C)N(c1ccccc1)c1ccc(NC(=O)c2ccccc2[N+](=O)[O-])cc1	none
CS(=O)(=O)c1cccc(N2CCN(CC3CC3)C2=O)c1	none
COCCCn1c(C(=O)NC(C)C)cc2c(=O)n3ccccc3nc21	none (no result: USP30 block)
O=C(c1ccc(F)cc1F)N1CCc2nc3ccncc3cc2C1	none
CN(C(=O)Nc1ccccc1F)c1nc2c(s1)CN(Cc1ccccc1)C2=O	none
COc1ccccc1NC(=O)c1c(O)c2cccnc2n(-c2ccccc2)c1=O	USP8 block 33
COc1ccccc1NC(=O)Nc1ccc2sc(NC(=O)C3CCCCC3)nc2c1	USP30 block 31
O=C(CSc1n[nH]c(-c2ccncc2)n1)Nc1ccc(F)cc1	none
CCc1nc2ccc(C(=O)Nc3nc(-c4ccc5c(c4)CCN5C(=O)c4cccc(C)c4)c(C)s3)cc2nc1CC	none
COc1ccc(CCC(=O)Nc2cccn3ncnc23)cc1	none
Cc1ccc(NC(=O)N2CCC3(CC2)N=C(c2ccccc2)C(=O)N3)cc1C	USP17 block 37
Cc1cn(C)c(CC(=O)NCc2ccc3c(c2)OCO3)c1C(=O)O	none
COc1ccc(C(=O)Nc2cc(F)c3[nH]c(=O)ccc3c2)cc1	USP17 block 38.8, USP30 block 35.0
CCc1csc(-c2cn(CC(=O)Nc3cccc(C)c3C)cn2)n1	USP17 block 51, USP30 block 58
O=C(NC1CCCCCC1)C1CCCN(S(=O)(=O)N2CCC3(CC2)OCCO3)C1 (stereo unspecified)	none
COc1ccc(C(=O)NCc2cc(-c3ccc(F)cc3)on2)c(OC)c1	none
Cc1ccc(C)c(-n2c(N)c(C(=O)NCCc3ccccc3)c3nc4ccccc4nc32)c1	none
COc1cc2c(c(OC)c1OC)-c1ccc(N3CCN(Cc4ccc5c(c4)OCO5)CC3)c(=O)cc1[C@@H](NC(C)=O)CC2	USP8 block 45
O=C(/C=C/c1cccc(C(F)(F)F)c1)c1ccoc1	none
COc1ccc(Cl)cc1NC(=O)c1nc(-c2cn(-c3ccccc3)nn2)no1	USP8 block 99
CCCCCCCC/C=C\CCCCCCCc1cc(O)cc(O)c1C(=O)O	none
Cc1ccc(-n2nnnc2-c2cnc(C)nc2-c2ccc(Cl)cc2)cc1	none
O=C(c1ccc(F)cc1)N1CCC(C2CCNCC2)CC1	none
Cc1ccc(-n2nnnc2CNC(=O)NCc2ccc(Cl)cc2)cc1	none
COc1ccc(CCNC(=O)[C@H](C)NC(=O)N2CCn3c2nc2ccccc23)cc1OC	USP30 block 30
CC(C)C[C@H](NC(=O)N1CCn2c1nc1ccccc12)C(=O)NCCc1ccccc1	none
CC(C)C(=O)N1CCN(c2ccc(N3CCCCC3)nn2)CC1	none
CCOC(=O)c1nc(Nc2ccc(OC)c(Cl)c2)c2ccccc2n1	USP17 block 74, USP30 block 49
COc1cnc(CSc2nccc(C)n2)cc1OCC(=O)Nc1ccccc1F	none
COc1cc(/C=C2\CCn3c2nc2cc(Cl)ccc2c3=O)cc(OC)c1OC	none
COc1ccc(OC)c(NC(=O)c2sc(-c3ccccc3)nc2C)c1	USP17 block 51, USP30 block 74, USP8 block 42
CN1C(=O)CCCC12CCCN(C(=O)c1cccc(C#N)c1)C2 (stereo unspecified)	none
CC(C)c1nc2sc3c(N(CCO)CCO)ncnc3c2c2c1COC(C)(C)C2	USP30 block 60

Screening results (PubChem BioAssay)
